Only some compounds are listed: those with a hit (about 10% of all), similar ones and a draw of the others.
GPT2 inh = inhibitors of human GPT2 alanine aminotransferase | Recombinant GPT2, coupled pyruvate oxidase/HRP Amplex Red fluorescence | Potency, µM (highest dose often 57.7 µM), without a hit: at the highest dose activity change, negative = inhibition, most hits filed as inhibitors | 0.25% of 100,000 active; further: nearly all actives have a fitted effect of over 60% in size
Target sequence (Q8TD30 whole entry, looked up): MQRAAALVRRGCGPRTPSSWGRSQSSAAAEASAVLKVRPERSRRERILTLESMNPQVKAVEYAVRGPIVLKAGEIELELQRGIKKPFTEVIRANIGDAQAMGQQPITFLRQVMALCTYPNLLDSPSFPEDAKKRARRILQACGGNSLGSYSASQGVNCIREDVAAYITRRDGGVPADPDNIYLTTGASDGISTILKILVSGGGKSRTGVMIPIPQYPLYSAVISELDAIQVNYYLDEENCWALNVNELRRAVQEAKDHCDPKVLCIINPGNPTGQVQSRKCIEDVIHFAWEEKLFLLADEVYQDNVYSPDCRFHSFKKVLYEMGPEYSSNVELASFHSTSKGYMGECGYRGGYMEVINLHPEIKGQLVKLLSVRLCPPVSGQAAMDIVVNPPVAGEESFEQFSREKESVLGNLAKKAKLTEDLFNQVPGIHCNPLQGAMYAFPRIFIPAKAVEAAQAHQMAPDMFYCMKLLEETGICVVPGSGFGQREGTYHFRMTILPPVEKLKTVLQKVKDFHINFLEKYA
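Fluorescence of coupled pyruvate oxidase/HRP/Amplex Red system (50uM Amplex, 30 min, dark) reports pyruvate formed by GPT2. Enzyme reaction: 10ng/uL GPT2, 2mM L-alanine, 250uM a-KG, 30 min room temperature, pH 7.5; 50uM AOA control.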
NPR1 antag = antagonists of human natriuretic peptide receptor Npr1 | Potency, µM (top dose mostly 46.3 µM), for inactives: at the highest dose activity change, negative = inhibition, hits mostly inhibitors | P16066 | AID 1347048 | 1.6% of 76,000 active | HEK293 hNpr1 GloSensor cGMP, ANP-stimulated luminescence; calls by dose curve; further: nearly all actives have a fitted effect of over 60% in size
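HEK293 cells stably expressing human Npr1 and cGMP GloSensor pGS-40F, loaded 2 h with 2% GloSensor reagent, given compound 30 min at room temperature. Luminescence read before and 20 min after 0.1 nM hNppA.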
NIH3T3 tox = cytotoxic compounds in NIH 3T3 cells. NIH 3T3 viability, CellTiter-Glo ATP luminescence, 48-72 h. Potency, µM (doses to about 96.7 µM), inactives show at the top dose activity change, negative = cytotoxicity, most hits filed as inhibitors. 4.3% of 94,000 active. AID 1345082; further: nearly all actives have a fitted effect of over 55% in size
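First NIH 3T3 cells are plated at 400 cells/well; next compound is pinned in; then plates incubate 48 or 72 hr at 37 °C; finally CellTiter-Glo is added and luminescence read after 10 min.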
Luciferase inh = blocks purified firefly luciferase enzyme activity. P08659. 2.5% of 76,000 active. Potency, µM (doses to about 115 µM), actives largely listed as inhibitors. purified P. pyralis luciferase, luminescence, biochemical; further: nearly all actives have a fitted effect of over 65% in size
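Biochemical qHTS: compound (6-point titration) added to 10uM D-luciferin plus 10uM ATP in Tris acetate pH 7.5 buffer with Mg, Tween-20 and BSA, then purified enzyme at 10nM; light output imaged.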
HEK cytotox = cytotoxic compounds in HEK 293 cells. AID 1345083. 6.6% of 94,000 active. HEK 293 viability, ATP luminescence (CellTiter-Glo), 48-72 h. Potency, µM (top dose mostly 115 µM), for the others: at the top dose activity change, negative = cytotoxicity, hits mostly inhibitors; further: nearly all actives have a fitted effect of over 60% in size
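Cells seeded first (HEK 293, 250 cells/well), then compound added by pintool. Incubation ran 48 or 72 hr at 37 degree Celsius. CellTiter-Glo was added and luminescence imaged after 10 min at room temperature.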
* marks the source's active call; other numbers are inactive results; i = inactive; u = inconclusive; x = no result shown; ! = not confirmed by another sample; [ ] = dose if it differs, or a comment. Unless noted, the call rests on the fitted dose curve; in most records, active means well fitted curve in the direction sought with a large enough effect; inconclusive means small, poorly fitted or top-dose-only effect, or another doubt; inactive means no such curve, though single readings can be large; an effect the other way counts as inactive or inconclusive. On the % scale 0 is the no-effect control and ±100 the full control effect; potency means the concentration at half of the fitted maximal effect.

SMILES | GPT2 inh | NPR1 antag | NIH3T3 tox | Luciferase inh | HEK cytotox
COc1cccc(C(=O)N2CCC(C(=O)N3CCC(c4nc5ccncc5[nH]4)C3)CC2)c1 (configuration not stated) | -18% | x | 2% | x | -16%
CCNc1nccc(N2CCC(CC(=O)N3CCN(c4ccccc4F)CC3)CC2)n1 | i | -30% | 18µM* | i | u
Cc1ccsc1CN1CCCCC12Cc1ccccc1CNC2=O (configuration not stated) | i | x | u | x | 32µM*
COc1cccc(CNC(=O)c2c[nH]c3ncccc23)c1 | i | 5%[70.6 µM] | u | 40µM* | -15%[172 µM]
CN1C(=O)CO[C@@H](C(=O)N2CCN(c3ccccc3)CC2)[C@@H]1c1ccccc1 | i | x | -5% | x | -4%
Cc1ccccc1N1CCN(C(=O)c2nnn3c2COC(c2ccc(Cl)cc2)C3)CC1 (configuration not stated) | i | 4% | 0% | i | 0%
O=C1NCc2ccccc2CC12CCN(Cc1cccc(C(F)(F)F)c1)C2 (configuration not stated) | i | x | u | x | 40µM*
O=C(NCCCc1ccccc1F)[C@@]12CNC[C@@H]1CN(Cc1ccccc1)C2 | -14% | 3% | 28µM* | i | 45µM*
Cc1cccc(CN2CCCC3(CCN(c4nc5ccccc5o4)C3)C2=O)c1 (configuration not stated) | u | 0% | u | u | u
CC(C)n1nc(-c2cc3cc(O)ccc3[nH]2)c2c(N)ncnc21 | 8.9µM* | x | x | x | x
O=C1NCCCCCCN(Cc2cccc(F)c2)[C@H]2CCC[C@@H]12 | i | -15% | u | i | 79µM*
O=C(NCC1CC1)c1cc2n(n1)CC(c1ccc(Cl)cc1)OC2 (configuration not stated) | 0% | -7% | 40µM* | i | u
COc1cccc(CN2C[C@@H](F)[C@@H](OCc3nc4ncccc4[nH]3)C2)c1 | i | -8%[70.6 µM] | u | i | u
CCOC(=O)[C@@H]1CN(C(=O)OCC(C)C)[C@H]2c3ccc(OC)cc3O[C@@H]12 | x | x | 40µM* | x | -27%
COc1ccc(CNC(=O)C2CCCCN2Cc2ccc(-c3ccccc3OC)cc2)cc1OC (configuration not stated) | x | x | u | x | 32µM*
COc1ccc(Nc2ccnc(N3CC4CCC(C3)N4CC(F)(F)F)n2)cc1 | u | x | 40µM* | x | 32µM*
COc1ccccc1-c1ccc(CN2CCCCC2C(=O)NCC(F)F)cc1 (configuration not stated) | x | x | 45µM*! | x | u
Cc1ccccc1Nc1cc2c(nc1-c1ccccc1)nc(C(=O)NCCN(C)C)n2C | u | 2%[70.6 µM] | 32µM* | i | 40µM*
CC(C)c1ccc(CN2CCC3(CC2)COCCN3C(=O)OCc2ccccc2)cc1 | i | u | 35µM* | i | 50µM*
COc1ccccc1-c1ccc(C(=O)N2CCC(N[S+](=O)([O-])c3cccs3)CC2)cc1 | 0% | x | u | x | 89µM*!
CCOC(=O)[C@H]1C[C@]2(CCCCN(CCOC)C2=O)N(C(=O)COc2ccccc2)[C@H]1c1ccco1 | x | x | -25% | x | u
CC(C)(C)OC(=O)N1CC(Nc2ccccc2O)C1 | -28%[88.5 µM] | x | -24%[138 µM] | x | -13%[172 µM]
Cc1noc(C)c1-c1cc2c(cc(-c3ccccc3)n2C)c(N(C)C)n1 | -25%[88.5 µM] | -17%[70.6 µM] | u | i | u
CC(C)Nc1ncnc2c1CN(C1CCCC1)C(=O)CN2C | i | x | -16%[138 µM] | x | -10%[172 µM]
CN1CCC2(C1)CN(CC1CC1)c1ccc(C(=O)NCCOc3ccccc3)cc12 (configuration not stated) | u | -19%[70.6 µM] | 40µM* | i | 56µM*
SMILES | GPT2 inh | NPR1 antag | NIH3T3 tox | Luciferase inh | HEK cytotox
O=C(c1ccco1)N1CCC(Cc2nc(-c3ccccc3)no2)CC1 | i | u | u | i | u
COc1cccc(-c2cc3c(=O)n(CC(O)c4ccccc4)ccn3n2)c1 (configuration not stated) | i | -30% | -29% | 3.5µM* | 35µM*
O=C(O)Cn1ccc2cc(OCc3cccc(-c4ccc(F)cc4F)c3)cnc21 | i | 4%[70.6 µM] | -3%[138 µM] | 20µM* | u
COc1ccc(C(=O)N2CCc3ccc(C(=O)NCc4cccc(F)c4)cc32)cc1 | -15% | -26% | u | i | 40µM*
Cc1ccc(C(=O)N2CCC3(CC2)CC(N(Cc2ccc(F)cc2)C2CC2)CCO3)cc1 (configuration not stated) | i | u | u | i | u
CC1=C[C@@H](CNC(=O)C(C)(C)C)[C@H](C(C)C)C[C@H]1Cc1nnc(-c2ccccc2F)o1 | -8%[88.5 µM] | -27%[70.6 µM] | u | i | 32µM*
COc1cccc(C(=O)N2CCn3c(nnc3-c3ccc(NC(C)=O)cc3)C2)c1 | x | x | -8% | x | -6%
COc1ccccc1C(=O)NCc1c[nH]c2ncccc12 | -5%[88.5 µM] | 4%[70.6 µM] | -32%[138 µM] | i | -4%[172 µM]
Cn1cccc1CN1CCCC2(CC(Cc3ccccc3)=NO2)C1 (configuration not stated) | i | -5%[70.6 µM] | u | i | u
CN1CC(=O)N(c2cccnc2)Cc2c1ncnc2N1CCC(c2ccccc2)CC1 | i | -4% | u | i | u
Cc1ccc(-c2ccccc2CN2CCC(C(=O)NCCc3ccccc3)CC2)cc1Cl | 2% | x | 25µM* | x | 40µM*!
Cc1ccccc1C(=O)NC1CCN(c2ccc3nnc(C)n3n2)CC1 | x | x | -28% | x | -28%
O=c1cc(O)cc(/C=C/c2ccc(O)c(O)c2)o1 | 6.3µM* | x | x | x | x
O=C1COc2ccc(OCc3cncs3)nc2CN1Cc1ccc(F)cc1 | u | -23%[70.6 µM] | u | i | 112µM*
COc1cccc(C(=O)NC2CCN(C(=O)c3ccc(-c4ncccc4C#N)cc3)CC2)c1 | -6% | x | u | x | u
CC(=O)N1CCC(Cc2noc(-c3ccccc3)n2)C1 (configuration not stated) | i | 4% | -13% | i | u
COc1ccccc1-c1cc2c(ccn2C)c(C(=O)NCCc2cnc[nH]2)n1 | 3%[88.5 µM] | -2%[70.6 µM] | u | i | u
O=C(NCc1cccc(Cl)c1)c1noc(-c2ccc3c(c2)OCO3)n1 | i | 1% | u | u | 40µM*
O=C(NCC(F)(F)F)c1nc2sccn2c1-c1ccncc1 | i | x | -15%[138 µM] | x | 4%[172 µM]
CCNc1nccc(N2CCC(CC(=O)NCc3ccccc3F)CC2)n1 | i | -8% | u | i | 40µM*

Screens as filed in PubChem BioAssay.
